The values that follow come from the supplement of paper PMC8975748.

Counter-ions that a name gives are not always drawn.

The assay concerns Saccharomyces cerevisiae BY4741 SeMeCo community. The assay is described as follows: z-score of subpopulation abundance vs DMSO median, subpopulation auxotrophic for HUM; higher = larger share of this subpopulation than in DMSO controls. To be noted: 10 µM; 24 h; SM minimal medium; subpopulation (auxotrophy): HUM. Summed up:
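A Saccharomyces cerevisiae BY4741 community carried four plasmids, each restoring one auxotrophy and encoding a distinct fluorescent protein. It was pre-grown overnight to OD600 1.0, diluted to 0.3, and 70 µl was added to 384-well plates acoustically predosed with library drugs (10 µM final), then grown 24 h in minimal SM medium. Cells were paraformaldehyde-fixed and imaged by automated confocal microscopy, with single-auxotroph fluorescent strains setting thresholds and autofluorescence correction. Each subpopulation's abundance was scored as a z-score against the vehicle-well median.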
With `C#CCN[C@@H]1CCc2ccccc21` [Rasagiline Mesylate], the “z-score of subpopulation abundance” value is -0.47.
The figure for `OCc1ccccc1O[C@@H]1O[C@H](CO)[C@@H](O)[C@H](O)[C@H]1O` [Salicin] is -0.09; for `CCCCCOc1ccc(-c2ccc(-c3ccc(C(=O)N[C@H]4C[C@@H](O)[C@@H](O)NC(=O)[C@@H]5[C@@H](O)[C@@H](C)CN5C(=O)[C@H]([C@@H](C)O)NC(=O)[C@H]([C@H](O)[C@@H](O)c5ccc(O)cc5)NC(=O)[C@@H]5C[C@@H](O)CN5C(=O)[C@H]([C@@H](C)O)NC4=O)cc3)cc2)cc1` it is 25.3; for `COc1cc2c(cc1OC)[C@@H]1Cc3ccc(OC)c(OC)c3CN1CC2` [Rotundine] it is 0.14.
As for `C[C@H](NCc1ccc(OCc2cccc(F)c2)cc1)C(N)=O` [Safinamide], the figure is -0.17; as for `CC1(C)S[C@@H]2[C@H](NC(=O)COc3ccccc3)C(=O)N2[C@H]1C(=O)O` [Penicillin V potassium salt], -0.23.
As to `CC[C@H]1OC(=O)C[C@@H](O)[C@H](C)[C@@H](O[C@@H]2O[C@H](C)[C@@H](O[C@H]3C[C@@](C)(O)[C@@H](O)[C@H](C)O3)[C@H](N(C)C)[C@H]2O)[C@@H](CC=O)C[C@@H](C)C(=O)/C=C/C(C)=C/[C@@H]1CO[C@@H]1O[C@H](C)[C@@H](O)[C@@H](OC)[C@H]1OC` [Tylosin], the “z-score of subpopulation abundance” value was found to be 1.06.
Regarding `C[N+]1(C)[C@@H]2C[C@@H](OC(=O)C(O)(c3cccs3)c3cccs3)C[C@H]1[C@@H]1O[C@@H]12` [Tiotropium Bromide hydrate], the “z-score of subpopulation abundance” value was -0.43.
Regarding `CN(C)CCc1c[nH]c2ccc(CS(=O)(=O)N3CCCC3)cc12` [Almotriptan Malate], the “z-score of subpopulation abundance” value is -0.91.
Consider `CCC(=O)NS(=O)(=O)c1ccc(-c2c(-c3ccccc3)noc2C)cc1` [Parecoxib Sodium], for which the “z-score of subpopulation abundance” value stood at 1.38.
With `CCN(CC)CCOCCOC(=O)C1(c2ccccc2)CCCC1` [Pentoxyverine Citrate], the “z-score of subpopulation abundance” value is -1.14.
With `Cc1cccc(C)c1NC(=O)C1CCCCN1C` (centres undefined) [Mepivacaine], the “z-score of subpopulation abundance” value is -0.62.
As for `CC1=C(CC(=O)O)c2cc(F)ccc2/C1=C\c1ccc([S+](C)[O-])cc1` (centres undefined) [Sulindac], the figure is -0.07; as for `C#C[C@]1(O)CC[C@H]2[C@@H]3CCC4=CCCC[C@@H]4[C@H]3CC[C@@]21C` [Lynestrenol], 0.15.
The figure for `NC(=O)N1c2ccccc2C=Cc2ccccc21` [Carbamazepine] is -0.5; for `C[C@@H]1CC(=O)NN=C1c1ccc(NN=C(C#N)C#N)cc1` [Levosimendan] it is 0.67; for `N[C@@H](CCC(=O)O)C(=O)O` [(S)-Glutamic acid] it is -0.56.
Turning to `c1cnc2cc3c(cc2n1)[C@@H]1CNC[C@H]3C1` [Varenicline Tartrate], the “z-score of subpopulation abundance” value is -0.72.
For the compound `NC[C@@H]1O[C@H](O[C@H]2[C@@H](O)[C@H](O[C@@H]3[C@@H](O)[C@H](N)C[C@H](N)[C@H]3O[C@H]3O[C@H](CN)[C@@H](O)[C@H](O)[C@H]3N)O[C@@H]2CO)[C@H](N)[C@@H](O)[C@@H]1O` [Neomycin sulfate], the “z-score of subpopulation abundance” value was -1.64.
As for `C#CCC(Cc1cnc2nc(N)nc(N)c2n1)c1ccc(C(=O)N[C@@H](CCC(=O)O)C(=O)O)cc1` (some centres undefined) [Pralatrexate], the figure is -2.23.
As for `CCCCCCCCCCCCCCCC[N+](C)(C)C` [Cetrimonium Bromide (CTAB)], the “z-score of subpopulation abundance” value turned out to be 34.1.
For `C#C[C@]1(O)CC[C@H]2[C@@H]3CCC4=CCCC[C@@H]4[C@H]3C(=C)C[C@@]21CC` [Desogestrel], the “z-score of subpopulation abundance” value is -0.05.
The figure for `C=CC[N+]1([C@H]2C[C@H]3[C@@H]4CC[C@H]5C[C@H](O)[C@@H](N6CCOCC6)C[C@]5(C)[C@H]4CC[C@]3(C)[C@H]2OC(C)=O)CCCC1` [Rocuronium Bromide] is -1.09; for `N#CC(c1ccc(Cl)cc1)c1c(Cl)cc(-n2ncc(=O)[nH]c2=O)cc1Cl` (centres undefined) [Diclazuril] it is -0.94.
As for `CN(C/C=C/C#CC(C)(C)C)Cc1cccc2ccccc12` [Terbinafine HCl], the “z-score of subpopulation abundance” value came out at 1.65.
The figure for `CC1(C)[C@H](C(=O)O)N2C(=O)C[C@H]2S1(=O)=O` [Sulbactam sodium] is 1.25.
As for `CC/C(=C(\c1ccccc1)c1ccc(OCCN(C)C)cc1)c1ccccc1` [Tamoxifen], the figure is 0.85.
As for `COC(=O)C1=C(C)NC(C)=C(C(=O)OCCN2CCN(C(c3ccccc3)c3ccccc3)CC2)C1c1cccc([N+](=O)[O-])c1` (centres undefined) [Manidipine 2HCl], the figure is 1.21; as for `CCC(C)(Oc1ccc(C2(c3ccc(OC(C)(CC)C(=O)O)cc3)CCCCC2)cc1)C(=O)O` (centres undefined) [Clinofibrate], -0.82.
